Source: PubChem (several laboratories)
An excerpt weighted towards active compounds, which were near 2.2% of everything screened.
SKN-1 inh = inhibitors of C. elegans SKN-1; actives 0.49% (n = 360,000); AID 624304; C. elegans VP596 Pgst-4::GFP/RFP ratio, acrylamide-induced, 24 h; inhibition, % at 21.8 µM;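 active means interference check ratio from 0.5 to 1.5 plus GFP to RFP signal ratio inhibition reaching or exceeding a fixed threshold, cut at about 30% in these data, passing the limit was not always enough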
HGIII-sPLA2 inh = Blocks human group III sPLA2 activity; Q9NZ20; QFRET BODIPY PC-A2 liposome hydrolysis, fluorescence; inhibition, % at 12.2 µM; actives 0.56% (n = 370,000); AID 743126;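 active means inhibition above mean plus 3 SD of compounds lying within the high and low control bounds, cut at about 19% in these data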;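 further: 0% = median of test compound wells and 100% = no enzyme DMSO wells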
Target sequence (Q9NZ20 whole entry, looked up): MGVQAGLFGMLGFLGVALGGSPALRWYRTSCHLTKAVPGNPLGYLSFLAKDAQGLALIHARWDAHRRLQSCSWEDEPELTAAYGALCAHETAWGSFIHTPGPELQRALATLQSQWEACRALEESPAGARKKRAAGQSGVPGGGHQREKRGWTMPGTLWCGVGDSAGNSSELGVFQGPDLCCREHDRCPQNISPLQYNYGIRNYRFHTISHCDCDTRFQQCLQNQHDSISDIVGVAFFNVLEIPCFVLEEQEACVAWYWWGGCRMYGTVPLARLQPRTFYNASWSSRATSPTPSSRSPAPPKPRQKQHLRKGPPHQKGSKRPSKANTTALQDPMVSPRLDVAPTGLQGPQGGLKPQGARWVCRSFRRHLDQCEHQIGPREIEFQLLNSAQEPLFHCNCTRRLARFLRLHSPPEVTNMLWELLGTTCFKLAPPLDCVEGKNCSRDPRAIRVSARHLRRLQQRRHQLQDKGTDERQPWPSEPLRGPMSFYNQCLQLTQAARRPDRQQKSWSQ
Mot1-301 SUMO = inhibitors of SUMOylation pathway: yeast Mot1-301 growth rescue; actives 1% (n = 320,000); S. cerevisiae Mot1-301 growth rescue, ATP luminescence, 38.5C; percent above DMSO median, 100 means doubled; growth rescue, % at 18.8 µM;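 active means every valid replicate shows activation above 250% relative to neutral control wells; inactive means the rest, any valid replicate at or below 250%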;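 further: OY570 slx delta 5 strain wells were the positive control but not used for scaling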
Efflux pump inh = inhibitors of Candida antifungal efflux pumps expressed in yeast; AID 485275; inhibition, % at 10 µM; S. cerevisiae Candida pump triplex, Nile Red efflux; actives 0.44% (n = 330,000);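 active means plate passing quality check with inhibition over a set limit, or well fluorescence over plate mean plus 4 SD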;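 further: Nile Red retained in pooled yeast measured as flow cytometry median fluorescence; 0% = buffer negative control and 100% = Enniatin B positive control; higher means more Nile Red kept so more efflux inhibition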
Mot1 SUMO dose = yeast SUMO pathway inhibition in dose response; shares compounds with Mot1-301 SUMO; S. cerevisiae Mot1-301 galactose growth, ATP luminescence, 24 h; -100 = growth of slx-deleted rescue strain; growth activity, percent, % at 42 µM; 2,300 tested, under 10 active; AID 493004;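 active means Signal drops as the depositor expects, and the fitted half-maximal dose is no more than ten times the top valid tested dose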;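 further: more negative values mean stronger growth rescue toward the control strain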
The depositor's hits bear a star; . = no result shown; + = active, no number; ! = a repeat was not active; [ ] = another dose, or the depositor's remark.

SMILES | SKN-1 inh | HGIII-sPLA2 inh | Mot1-301 SUMO | Efflux pump inh | Mot1 SUMO dose
COC(=O)C1C2CC3c4[nH]c5cc(OC)ccc5c4CCN3CC2CC(OC2CCCCO2)C1OC (configuration not stated) | -4 | -8 | . | . | .
COc1cc(S(=O)(=O)N2CCOCC2)ccc1NC(=O)COC(=O)c1ccc(Cl)nc1 | -7 | 5 | 7 | 0 | .
Oc1cc(-c2ccncc2)cc2cccnc12 | 19 | -3 | 0 | 0 | .
CN1CCCC(n2nc(Cc3ccc(Cl)cc3)c3ccccc3c2=O)CC1 (configuration not stated) | -19 | 12 | 396* | 0 | 0
Cc1ccc(F)cc1NS(=O)(=O)c1ccc(Cl)s1 | -1 | . | 378* | 0 | 1
COc1ccc(C2Nc3ccccc3C(=O)N2c2ccccc2)cc1CSc1ccccn1 (configuration not stated) | 4 | 4 | -10 | 0 | .
CN(C)CC/C=C1/c2cc(F)ccc2Sc2ccc(Cl)cc21 | -20 | -16 | 738* | 0 | 0
CCn1c(C(=O)N2CCCC(C(=O)NCCCc3ccccc3)C2)cc2sccc21 (configuration not stated) | 18 | -16 | 83 | 0 | .
COc1ccccc1OCCCn1cc(C#N)c2ccccc21 | 6 | -22 | 832* | 0 | 0
COc1cc(C(=O)OCC(=O)NCc2ccccc2)cc(NC(=O)c2ccco2)c1OC | -4 | 3 | 383* | 0 | 0
COc1cc(CN2CCCC(CO)(Cc3cccc(Cl)c3)C2)cc2c1OCO2 (configuration not stated) | 1 | 3 | + | 0 | 1
COc1ccc(NC(=O)c2ccc(-n3cncn3)c([N+](=O)[O-])c2)cc1 | 3 | 0 | 901* | 0 | -1[21 µM]
COC(=O)c1ccc2c(c1O)C(=O)c1ccccc1C2=O | -5 | 2 | . | 0 | .
Cc1csc(=O)n1CC(=O)OCC(=O)Nc1cc([N+](=O)[O-])ccc1Cl | -5 | 3 | 485* | 0 | 0
CCCCCCCC1CC(=O)C=C(C)C1C(=O)OCC (configuration not stated) | -3 | 5 | 48 | 0 | .
CCOc1ncccc1C(=O)OCC(=O)Nc1cccc(S(N)(=O)=O)c1 | 9 | 5 | -17 | 0 | .
O=c1nc(-c2ccccc2)c2cc(SC(F)F)ccc2[nH]1 | 11 | 0 | -12 | 0 | .
CCN(CC)c1ncnc2c1cnn2Cc1ccc(Cl)cc1 | 15 | -3 | 94 | 0 | .
CCOC(=O)C1CCCN(C(=O)/C=C/c2ccc(Cl)cc2)C1 (configuration not stated) | 13 | -5 | 420* | 1 | -1
Cc1nn(-c2ccc(F)cc2)c(Cl)c1C(=O)OC(C)C(=O)N(C)C1CCCCC1 (configuration not stated) | -4 | -2 | 11 | 0 | .
CCN(CC)S(=O)(=O)c1ccc(NC(=O)CCNC(=O)c2ccccc2)cc1 | 9 | -3 | 49 | 0 | .
Cc1ccc(NC(=O)CCS(=O)(=O)c2ccc3nc(C)sc3c2)cc1 | 4 | 0 | 524* | 0 | 0
O=S(=O)(CC(O)COc1ccccc1Cl)c1ccccc1 (configuration not stated) | 3 | -5 | -10 | 0 | .
C=CCn1c(C)cc(C(=O)CSc2nnc(-c3cccc(S(=O)(=O)N(CC)CC)c3)o2)c1C | 8 | 2 | 4 | 0 | .
C[C@@H]1COc2cc(Br)ccc2S(=O)(=O)N1Cc1cn(Cc2ccc(Br)cc2)nn1 | . | 9 | . | . | .
SMILES | SKN-1 inh | HGIII-sPLA2 inh | Mot1-301 SUMO | Efflux pump inh | Mot1 SUMO dose
CN(C)S(=O)(=O)c1cccc(NC(=O)COc2nc3ccccc3nc2N2CCOCC2)c1 | 6 | -6 | 524* | 0 | 0
CCC(=O)N1c2ccc(S(=O)(=O)N3CCN(c4ccc([N+](=O)[O-])cc4)CC3)cc2CC1C (configuration not stated) | -3 | 6 | 456* | 0 | -1
COC(=O)C1=C(C)N(Cc2cccc(C(F)(F)F)c2)C(=NCc2cc(OC)c(OC)c(OC)c2)NC1c1ccc(Cl)cc1 (configuration not stated) | . | -15 | . | . | .
CNC(=S)N/N=C(\C)c1ccc(C)c(C)c1 | 2 | 15 | 9 | 0 | .
O=C1NC(Cc2ccccc2)c2nc3cc(F)ccc3c(=O)n2-c2cc(Cl)ccc21 (configuration not stated) | . | 2 | 20 | 0 | .
CC(=O)N1c2ccc([N+](=O)[O-])cc2NC(=O)CC1C (configuration not stated) | -5 | 4 | 600* | 0 | -1
Cc1cc(C)n(-c2ccc(C(=O)C(C#N)c3nc4ccccc4n3C)cc2)n1 (configuration not stated) | -2 | -6 | 775* | 2 | 0
COC(=O)c1cc2c(c3c4cc(OC)ccc4n(S(=O)(=O)c4ccccc4)c13)C(=O)N(Cc1ccc(C(F)(F)F)cc1)C2 | . | 4 | . | . | .
Cc1cccc(N(Cc2ccccc2)C(=O)CSC(C)C(=O)Nc2cc(C)on2)c1 (configuration not stated) | 5 | 3 | 555* | 0 | 0
CCN(CC)c1ccc(-c2nn3c(-c4ccccc4Cl)nnc3s2)cc1 | . | -2 | . | . | .
Cc1cc(NC(=O)c2ccc(N3C(=O)CCC3=O)cc2)no1 | 7 | -2 | 701* | 0 | 0
Cc1c(OC(C)C(=O)N2C[C@H]3C[C@@H](C2)c2cccc(=O)n2C3)ccc2c3c(c(=O)oc12)CCCC3 (some centres not stated) | 3 | -4 | 684* | 0 | 1
CSc1nc(-c2ccco2)nn1C(=O)c1ccccc1 | 21 | 2 | 0 | 0 | .
CC(=O)c1cc(C)ccc1OC(=O)c1ccco1 | 23 | 17 | 429* | 0 | 1
CC1Cc2ccccc2N1C(=O)CNc1cccc(S(=O)(=O)N2CCCC2)c1 (configuration not stated) | 3 | -2 | + | 0 | 0
COCC(C)n1c(SCC(=O)NNC(=O)c2ccccc2)nc2ccccc2c1=O (configuration not stated) | 5 | 0 | 439* | 0 | 0
COc1ccccc1C1NC(=O)CS1 (configuration not stated) | 22 | -3 | 360* | 0 | 0
N#CCSc1nc2c(c(C3CC=CCC3)c1C#N)CCC2 (configuration not stated) | -25 | 3 | + | 0 | 1
COc1ccc(/C=C/C(=O)NNC(=O)c2ccncc2)c(OC)c1 | -4 | 4 | -2 | 0 | .
COC(=O)[C@]12C[C@H](CC(=O)NCCCCc3ccccc3)C(=O)N(CCC3=CCCCC3)C1=C[C@H](C(C)C)O[C@@H]2C1CC1 | . | -11 | . | . | .
COc1ccc(NC(=O)Cn2c(=O)cnc3ccccc32)cc1S(=O)(=O)N1CCCCC1 | -4 | -14 | 428* | 0 | 0
COc1ccc(NC(=O)N(C)[C@H]2C[C@H]3c4[nH]c5c(-c6cccc(C)c6)cccc5c4CCN3C(=O)[C@H]2[C@H](C)O)cc1 | . | -28 | . | . | .
CSc1cccc(NC(=S)N2CCCN(Cc3ccccc3F)C2)c1 | -1 | -5 | 496* | 1 | 0
CC(=Nc1ccccc1)C1=C(O)CC(C)(C)CC1=O | 8 | -2 | 432* | 0 | 1
CCOC(=O)[C@]12CCCC=C1N(CCCOC)C(=O)[C@@H]2CC(=O)NCCCN1CCCC1=O | . | 4 | . | . | .
